Laboratory results published in PubChem BioAssay (NCATS).
Inconclusive results are not listed. Activity calls are given as the source filed them. The call rests on the fitted dose curve; in most records, active means well fitted curve in the direction sought with a large enough effect; inconclusive means small, poorly fitted or top-dose-only effect, or another doubt; inactive means no such curve, though single readings can be large; an effect the other way counts as inactive or inconclusive.

Key:
[1] = MultiTox-Fluor Cytotoxicity Assay - LYMP1-001 - Dead Cells (AID 946);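 further: cells exposed to compound for 16 h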
Summary of the method: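 Seed 2500 LYMP1-001 cells/well, incubate 5 hr at 37 C; add compound, 16 hr at 37 C; add MultiTox-Fluor reagent, 60 min RT; read dead-cell fluorescence Ex/Em=485/520. Normalize to DMSO and 15 uM tetraoctylammonium bromide.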

[2] = MultiTox-Fluor Cytotoxicity Assay - LYMP1-001 - Live Cells (AID 947)
[3] = Cell Viability - LYMP1-002 - Assay at 16 hr (AID 948)
Summary of the method: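 In this qHTS, lymphoblastoid LYMP1-002 cells (human) receive compounds for 16 hr at 37 C. Viability is taken from CellTiter-Glo ATP luminescence, and AC50 derives from standard Hill fits.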

[4] = MultiTox-Fluor Cytotoxicity Assay - LYMP1-002 - Dead Cells (AID 960);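 further: cells exposed to compound for 16 h at 37 °C; nearly all actives have a fitted effect of over 60% in size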
Summary of the method: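 Human lymphoblastoid LYMP1-002 cells, 2500/well, treated 16 h at 37 C; dead-cell protease cleavage of bis-AAF-R110 read by fluorescence (485/520); normalized to DMSO and 15 uM tetraoctylammonium bromide; AC50 from Hill fit.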

[5] = MultiTox-Fluor Cytotoxicity Assay - LYMP1-003 - Dead Cells (AID 961);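 further: cells exposed to compound for 16 h at 37 °C; nearly all actives have a fitted effect of over 70% in size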
Summary of the method: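 LYMP1-003 lymphoblastoid, 2500 cells/well, 5 hr settle then 16 hr cpd at 37 C; MultiTox-Fluor reagent 60 min RT; Ex/Em 485/520 dead-cell signal; norm. DMSO = 0%, 15 uM tetraoctylammonium bromide = 100%; Hill AC50.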

[6] = MultiTox-Fluor Cytotoxicity Assay - LYMP1-003 - Live Cells (AID 962);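 further: cells exposed to compound for 16 hours at 37 °C; cytotoxic hits lower the live-cell protease signal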
Summary of the method: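 LYMP1-003 lymphoblastoid cells, 2500/well in complete medium, treated 16 h at 37 C; live-cell protease cleavage of GF-AFC read by fluorescence (Ex/Em 405/510) after 60 min reagent; AC50 from Hill fits of concentration-response.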

[7] = Cell Viability - LYMP1-003 - Assay at 24 hr (AID 963)
Summary of the method: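 Human lymphoblastoid LYMP1-003 cells, 2500/well, treated 24 h at 37 C in complete medium. Viability read as intracellular ATP by CellTiter-Glo luminescence after 30 min at room temperature; AC50 from Hill-equation fits of qHTS concentration-response.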

[8] = Cell Viability - LYMP1-003 - Assay at 40 hr (AID 964); further: series mostly up to about 92 µM; nearly all actives have a fitted effect of over 60% in size
Summary of the method: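 LYMP1-003 human lymphoblastoid cells, 2500/well, preincubated 5 h at 37 C, then treated with compound for 40 h at 37 C. Intracellular ATP read by CellTiter-Glo luminescence after 30 min at room temperature; AC50 from Hill-equation fits.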

[9] = Cell Viability - LYMP2-003 (AID 965);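 further: cells exposed to compounds for 24 h before reading; nearly all actives have a fitted effect of over 50% in size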
Summary of the method: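 qHTS, human lymphoblastoid line, 2500 cells/well, complete medium. 24 h drug, 37 C. ATP-based luminescent readout; Hill-fit AC50.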

[10] = Cell Viability - LYMP2-004 (AID 966); further: nearly all actives have a fitted effect of over 65% in size
Summary of the method: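 Lymphoblastoid LYMP2-004 cells, 2500 per well, were preincubated for 5 hr and then treated with compound for 24 h at 37 C in complete medium. Viability was read as cellular ATP by CellTiter-Glo luminescence, and AC50 values were taken from Hill fits to concentration-response data.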

[11] = Cell Viability - LYMP2-005 (AID 967); further: series mostly up to about 92 µM
Summary of the method: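 Luciferase-based ATP quantitation served as the viability measure in human lymphoblastoid LYMP2-005 cells exposed to test compounds for 24 h at 37 C in complete culture medium. Potency (AC50) was obtained by fitting concentration-response curves with the Hill equation.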

[12] = Cell Viability - LYMP2-009 (AID 968); further: series mostly up to about 92 µM; nearly all actives have a fitted effect of over 55% in size
[13] = Cell Viability - LYMP2-013 (AID 970); further: series mostly up to about 92 µM; nearly all actives have a fitted effect of over 55% in size
Summary of the method: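 Human lymphoblastoid LYMP2-013 cells, 2500/well, treated 24 h at 37 C in complete medium; viability as intracellular ATP by CellTiter-Glo luminescence after 30 min. AC50 from Hill fits of qHTS concentration-response.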

[14] = Cell Viability - LYMP2-015 (AID 971); further: nearly all actives have a fitted effect of over 55% in size
Summary of the method: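 LYMP2-015 human lymphoblastoid cells (2500/well) in complete medium, compound-treated 24 h at 37 C; viability read as cellular ATP by CellTiter-Glo luminescence after 30 min at room temperature. AC50 from Hill-equation fits of qHTS concentration-response data.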

[15] = Cell Viability - LYMP2-017 (AID 972); further: series mostly up to about 92 µM; nearly all actives have a fitted effect of over 55% in size
Summary of the method: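 LYMP2-017 human lymphoblastoid cells (2500/well) settled 5 hr at 37 C, then exposed to compound 24 hr at 37 C in complete medium. Viability taken as intracellular ATP by CellTiter-Glo luminescence after 30 min at RT; AC50 from Hill fits.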

[16] = Cell Viability - LYMP2-019 (AID 973); further: nearly all actives have a fitted effect of over 55% in size
Summary of the method: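 Human lymphoblastoid LYMP2-019 cells (2500/well) preincubated 5 h at 37 C, then treated 24 h at 37 C in complete medium. Viability by CellTiter-Glo ATP luminescence after 30 min at room temperature; AC50 from Hill fits.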

[17] = Cell Viability - LYMP2-021 (AID 974)
Summary of the method: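 Human lymphoblastoid LYMP2-021 cells, 2500/well in complete medium, treated 24 hours at 37 C. Intracellular ATP by CellTiter-Glo luminescence (30 min, RT); AC50 from Hill fits of concentration-response.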

[18] = Cell Viability - LYMP2-023 (AID 975)
Summary of the method: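 LYMP2-023 human lymphoblastoid cells, 2500/well, preincubated 5 hr at 37 C, then compound-treated 24 hr at 37 C in complete medium. CellTiter-Glo luminescence (ATP) after 30 min at room temperature; AC50 from Hill-equation fits; tetraoctylammonium bromide positive control.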

[19] = MultiTox-Fluor Cytotoxicity Assay - LYMP1-002 - Live Cells (AID 955);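 further: cells exposed to compound for 16 hours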
Summary of the method: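 Human lymphoblastoid LYMP1-002 cells, 2500/well, treated 16 h at 37 C in complete medium. Live-cell protease activity via GF-AFC fluorescence (Ex/Em 405/510) after 60 min reagent incubation; AC50 from Hill fits.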

[20] = Cell Viability - LYMP2-011 (AID 969); further: nearly all actives have a fitted effect of over 60% in size
Summary of the method: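 2500 cells/well in complete medium, compound-treated 24 h at 37 C. Viability read as intracellular ATP by CellTiter-Glo luminescence after 30 min at room temperature. AC50 from Hill fits of qHTS concentration-response data.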

Measured: Potency

CC(=O)C1(C)CC2=C(CCCC2(C)C)CC1C (centres undefined)
inactive: [1] | [2] | [3] | [4] | [5] | [6] | [7] | [8] | [9] | [10] | [11] | [12] | [13] | [14] | [15] | [16] | [17] | [18]

Cc1cccc([N+](=O)[O-])c1C(=O)O
inactive: [1] | [2] | [19] | [4] | [5] | [6] | [8] | [9] | [10] | [11] | [12] | [20] | [13] | [14] | [15] | [16] | [17] | [18]

O=[N+]([O-])c1ccc(CCO)cc1
inactive: [1] | [2] | [3] | [4] | [5] | [6] | [8] | [9] | [10] | [11] | [12] | [20] | [16] | [18]

Nc1cccc(O)c1
inactive: [1] | [2] | [19] | [4] | [5] | [6] | [7] | [8] | [9] | [10] | [11] | [12] | [20] | [13] | [14] | [16] | [17] | [18]

Cc1ccc(CO)cc1
inactive: [1] | [2] | [19] | [4] | [5] | [6] | [7] | [8] | [9] | [10] | [11] | [12] | [20] | [13] | [14] | [16] | [17] | [18]

Nc1ccccc1[N+](=O)[O-]
inactive: [1] | [2] | [19] | [4] | [5] | [6] | [8] | [9] | [10] | [11] | [12] | [20] | [13] | [14] | [15] | [16] | [17] | [18]

N#Cc1ccccc1
inactive: [1] | [2] | [19] | [4] | [5] | [6] | [7] | [8] | [9] | [10] | [11] | [12] | [13] | [14] | [16] | [17] | [18]

Cc1cccc(C)c1
inactive: [1] | [2] | [19] | [4] | [5] | [6] | [7] | [8] | [9] | [10] | [11] | [12] | [20] | [13] | [14] | [15] | [16] | [17] | [18]

O=C(O)c1cccc([N+](=O)[O-])c1
inactive: [1] | [2] | [19] | [4] | [5] | [6] | [7] | [8] | [9] | [10] | [11] | [12] | [20] | [13] | [14] | [15] | [16] | [18]

CCCCN(CCO)CCCC
inactive: [1] | [2] | [3] | [4] | [5] | [6] | [7] | [8] | [9] | [10] | [11] | [12] | [20] | [13] | [14] | [15] | [16] | [17] | [18]

Nc1ccc(F)cc1F
inactive: [1] | [2] | [19] | [5] | [6] | [7] | [8] | [9] | [10] | [11] | [12] | [20] | [13] | [14] | [15] | [16] | [17] | [18]

CCCCC(CC)COC(=O)CCCCC(=O)OCC(CC)CCCC (centres undefined)
inactive: [1] | [3] | [19] | [4] | [5] | [6] | [7] | [8] | [9] | [10] | [11] | [12] | [20] | [13] | [14] | [15] | [16] | [17] | [18]

NC(=O)/N=N/C(N)=O
inactive: [1] | [3] | [19] | [4] | [6] | [8] | [9] | [10] | [11] | [12] | [20] | [14] | [15] | [16] | [17] | [18]

CCCCC(=O)N(C)C
inactive: [1] | [3] | [19] | [4] | [5] | [6] | [7] | [8] | [9] | [10] | [11] | [12] | [20] | [13] | [14] | [15] | [16] | [17] | [18]
